Inconclusive results are not listed. Calls of active or inactive are those of the source. How the source made its calls: active means hit-call score of the fitted dose curve at least 0.9, where 1 is the maximum; inconclusive means response in the unintended direction; inactive means score below 0.9.
target: cAMP-dependent protein kinase catalytic subunit alpha (Homo sapiens) (UniProt P17612); assay: NVS_ENZ_hPKA: NovaScreen (NVS) Enzymatic Assay for human Protein Kinase A (PKA) (AID 2283192)
In short: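 Cell-free kinase activity read by fluorescence after mobility-shift separation of substrate and product, 1 h post-dosing. Single-concentration duplicate screen (25 uM) preceded singleton concentration series (top 50 uM); loss of signal versus DMSO.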

| SMILES | AC50 | outcome |
| --- | --- | --- |
| CCCCCCCCCCCCc1cccc(S(=O)(=O)O)c1 | 29.9 µM (active) | – |
| CN(C)C(=S)S | – | inactive |
| O=C(N[C@H]1CN2CCC1CC2)c1ccc2c(c1)OCCO2 | – | inactive |
| N#Cc1cccnc1 | – | inactive |
| CC(C)O.CC(C)O.OCCN(CCO)CCO.OCCN(CCO)CCO.[Ti] | 0.00229 µM (active) | – |

target: human Phosphodiesterase 5 (PDE5), PDE5A (gene 8654) (UniProt O76074); assay: NVS_ENZ_hPDE5: NovaScreen (NVS) Enzymatic Assay for human Phosphodiesterase 5 (PDE5) (AID 2283194)
Method: NVS_ENZ_hPDE5 is a biochemical, single-readout assay that uses extracted gene-proteins in a cell-free assay. Measurements were taken 1 hour after chemical dosing in a 384-well plate.NVS_ENZ_hPDE5 is one of one assay component(s) measured or calculated from the NVS_ENZ_hPDE5 assay. It is designed to make measurements of enzyme activity, a form of enzyme reporter, as detected with fluorescence intensity signals by Fluorescence and electrophoretic mobility shift technology.Data from the assay component NVS_ENZ_hPDE5 was analyzed into 1 assay endpoint. This assay endpoint, NVS_ENZ_hPDE5, was analyzed in the positive analysis fitting direction relative to DMSO as the negative control and baseline of activity. Using a type of enzyme reporter, loss-of-signal activity can be used to understand changes in the enzymatic activity as they relate to the gene PDE5A. Furthermore, this assay endpoint can be referred to as a primary readout, because this assay has produced multiple assay endpoints where this one serves a enzymatic activity function. To generalize the intended target to other relatable targets, this assay endpoint is annotated to the esterase intended target family, where the subfamily is phosphodiesterase.
Binding assays used specific radioligands (tritiated, iodinated) with non-radioactive competitive displacement ligands in agonist or antagonist protocols (as indicated) and various reference compounds and inhibitors to titrate specific binding to receptors and transporters. Most enzyme assays (CYPs, kinases, phosphatases, proteases, HDACs) used recombinant protein and specific substrates (fluorescence mostly, some colorimetric and radioactive) and inhibitors, followed by a biochemical separation of substrate and product. All assays for the biochemical HTS were initially run in duplicate at a single concentration (10 uM for CYP450 assays and 25 uM for all others). […] Each assay was run with positive and negative controls, and concurrent controls on every plate. The follow-up (secondary) screen tested active chemical-pairs in concentration series, as well as a few additional assays not tested in the primary screen, some selected negative inactives, and several cases re-run in the concentration series for confirmatory purposes.

| SMILES | AC50 | outcome |
| --- | --- | --- |
| CCCCCCCCCCCCc1cccc(S(=O)(=O)O)c1 | 14.7 µM (active) | – |
| CC1(C)[C@H](C(=O)O[C@H](C#N)c2cccc(Oc3ccccc3)c2)[C@@H]1/C=C(\Cl)C(F)(F)F | – | inactive |
| COC(=O)Nc1cccc(OC(=O)Nc2cccc(C)c2)c1 | – | inactive |
| Oc1c(Cl)cc(Cl)cc1Cl | – | inactive |
| N#Cc1cccnc1 | 40.8 µM (active) | – |

target: human Phosphodiesterase 10 (PDE10), PDE10A (gene 10846) (UniProt Q9Y233); assay: NVS_ENZ_hPDE10: NovaScreen (NVS) Enzymatic Assay for human Phosphodiesterase 10 (PDE10) (AID 2283195)
In short: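 Readout is fluorescence intensity following electrophoretic mobility-shift separation, 1 h after dosing of isolated PDE10A protein. Hits meeting a preset threshold at 25 uM went to concentration series (max 50 uM), analysed relative to DMSO.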

Sequence of human Phosphodiesterase 10 (PDE10), PDE10A (gene 10846) (Q9Y233 whole entry, looked up): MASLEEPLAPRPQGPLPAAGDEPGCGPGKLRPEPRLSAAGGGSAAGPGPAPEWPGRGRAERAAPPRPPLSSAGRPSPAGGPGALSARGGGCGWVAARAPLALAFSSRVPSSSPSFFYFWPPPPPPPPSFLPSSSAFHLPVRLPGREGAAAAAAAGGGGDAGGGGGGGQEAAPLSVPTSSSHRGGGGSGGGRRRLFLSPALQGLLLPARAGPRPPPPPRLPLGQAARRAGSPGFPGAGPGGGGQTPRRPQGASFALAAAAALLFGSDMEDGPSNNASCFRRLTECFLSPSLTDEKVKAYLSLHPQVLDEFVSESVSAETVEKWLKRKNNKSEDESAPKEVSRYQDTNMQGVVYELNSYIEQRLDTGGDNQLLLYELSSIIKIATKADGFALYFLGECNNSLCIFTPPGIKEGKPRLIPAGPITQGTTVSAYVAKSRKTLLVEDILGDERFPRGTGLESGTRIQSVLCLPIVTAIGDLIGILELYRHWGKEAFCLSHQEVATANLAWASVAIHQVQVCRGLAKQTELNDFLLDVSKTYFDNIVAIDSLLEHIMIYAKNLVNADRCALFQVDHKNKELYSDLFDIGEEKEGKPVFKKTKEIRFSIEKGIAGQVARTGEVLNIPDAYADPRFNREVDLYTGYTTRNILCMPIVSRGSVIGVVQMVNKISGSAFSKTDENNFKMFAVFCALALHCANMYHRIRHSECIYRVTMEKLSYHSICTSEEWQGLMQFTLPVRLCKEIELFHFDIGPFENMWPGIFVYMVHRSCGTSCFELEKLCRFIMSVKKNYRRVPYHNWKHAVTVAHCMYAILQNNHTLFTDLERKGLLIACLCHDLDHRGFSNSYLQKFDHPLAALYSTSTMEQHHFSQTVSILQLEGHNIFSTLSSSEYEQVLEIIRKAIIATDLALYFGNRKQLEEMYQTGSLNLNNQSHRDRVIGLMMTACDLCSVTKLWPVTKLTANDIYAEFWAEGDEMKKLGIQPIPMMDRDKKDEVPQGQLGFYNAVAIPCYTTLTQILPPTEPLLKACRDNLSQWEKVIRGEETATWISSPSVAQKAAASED

| SMILES | outcome | AC50 |
| --- | --- | --- |
| O=c1oc2ccccc2c(O)c1C(CC(O)c1ccc(-c2ccc(Br)cc2)cc1)c1ccccc1 (centres undefined) | inactive | – |
| O=[N+]([O-])c1ccc(Nc2ccccc2)cc1 | inactive | – |
| CC1(C)[C@H](C(=O)O[C@H](C#N)c2cccc(Oc3ccccc3)c2)[C@@H]1/C=C(\Cl)C(F)(F)F | inactive | – |
| CC1CC(=O)O1 (centres undefined) | inactive | – |
| CC(C)[N+](=O)[O-] | inactive | – |
| CCCCOP(=O)(CCCC)OCCCC | inactive | – |
| c1ccc2sc(SNC3CCCCC3)nc2c1 | inactive | – |
| Nc1ccc(N)cc1 | – | 2.5 µM (active) |
| N#Cc1ccccc1Cl | inactive | – |
| Oc1ccc(Cc2ccc(O)cc2)cc1 | inactive | – |
| OC[P+](CO)(CO)CO | – | 9.04 µM (active) |
| O=C(N[C@H]1CN2CCC1CC2)c1ccc2c(c1)OCCO2 | inactive | – |
| CN(CCCC(O)c1cccnc1)N=O (centres undefined) | – | 35.5 µM (active) |
| CC(C)(C)c1ccc(CCOc2ncnc3ccccc23)cc1 | inactive | – |
| BrCCCCBr | – | 4.81 µM (active) |
| CCOP(=O)(OCC)SCCSCC | inactive | – |

target: human Phosphoinositide 3-kinase alpha (PI3Ka), PIK3CA (gene 5290) (UniProt P42336); assay: NVS_ENZ_hPI3Ka: NovaScreen (NVS) Enzymatic Assay for human Phosphoinositide 3-kinase alpha (PI3Ka) (AID 2283196)
In short: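 Duplicate single-point screen (25 uM), then singleton dose-response (max 50 uM) for compounds meeting the threshold. Cell-free kinase reaction, 1 h; fluorescent mobility-shift readout.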

Sequence of human Phosphoinositide 3-kinase alpha (PI3Ka), PIK3CA (gene 5290) (P42336 whole entry, looked up): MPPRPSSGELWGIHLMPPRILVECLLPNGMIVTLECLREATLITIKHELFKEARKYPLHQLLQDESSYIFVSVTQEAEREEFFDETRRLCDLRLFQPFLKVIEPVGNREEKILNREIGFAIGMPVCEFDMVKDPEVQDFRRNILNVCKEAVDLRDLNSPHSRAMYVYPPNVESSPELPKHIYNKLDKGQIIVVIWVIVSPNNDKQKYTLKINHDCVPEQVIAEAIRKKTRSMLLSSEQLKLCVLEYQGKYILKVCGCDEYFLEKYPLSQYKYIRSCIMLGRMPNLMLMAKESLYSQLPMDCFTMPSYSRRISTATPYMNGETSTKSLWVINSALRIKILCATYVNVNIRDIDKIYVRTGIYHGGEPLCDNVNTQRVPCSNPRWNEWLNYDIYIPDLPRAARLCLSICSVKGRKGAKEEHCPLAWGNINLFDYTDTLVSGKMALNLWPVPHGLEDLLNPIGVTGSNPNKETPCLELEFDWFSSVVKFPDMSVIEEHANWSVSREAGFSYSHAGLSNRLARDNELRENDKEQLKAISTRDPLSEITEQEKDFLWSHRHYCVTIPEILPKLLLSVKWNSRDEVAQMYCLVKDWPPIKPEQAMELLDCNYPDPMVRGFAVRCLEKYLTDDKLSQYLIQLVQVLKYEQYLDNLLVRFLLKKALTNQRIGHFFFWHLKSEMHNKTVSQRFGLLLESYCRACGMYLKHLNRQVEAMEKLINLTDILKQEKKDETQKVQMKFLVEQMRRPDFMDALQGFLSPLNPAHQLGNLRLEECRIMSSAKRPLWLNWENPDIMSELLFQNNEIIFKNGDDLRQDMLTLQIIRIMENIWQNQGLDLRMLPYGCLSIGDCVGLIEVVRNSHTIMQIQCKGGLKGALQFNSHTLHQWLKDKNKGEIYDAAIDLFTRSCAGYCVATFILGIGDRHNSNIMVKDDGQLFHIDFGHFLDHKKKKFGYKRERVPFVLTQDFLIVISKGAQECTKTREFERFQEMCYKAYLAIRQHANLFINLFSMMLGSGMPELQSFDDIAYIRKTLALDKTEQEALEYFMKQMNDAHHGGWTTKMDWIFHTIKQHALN

| SMILES | AC50 | outcome |
| --- | --- | --- |
| CCCCCCCCCCCCc1cccc(S(=O)(=O)O)c1 | 7.17 µM (active) | – |
| O=c1oc2ccccc2c(O)c1C(CC(O)c1ccc(-c2ccc(Br)cc2)cc1)c1ccccc1 (centres undefined) | 5.19 µM (active) | – |
| O=[N+]([O-])c1ccc(Nc2ccccc2)cc1 | – | inactive |
| CC(C)[N+](=O)[O-] | – | inactive |
| Oc1ccc(Cc2ccc(O)cc2)cc1 | – | inactive |

target: human Protein Tyrosine Phosphatase Non-receptor Type 1 (PTPN1), PTPN1 (gene 5770) (UniProt P18031); assay: NVS_ENZ_hPTPN1: NovaScreen (NVS) Enzymatic Assay for human Protein Tyrosine Phosphatase Non-receptor Type 1 (PTPN1) (AID 2283201)
In short: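 Chemicals were first tested in duplicate at 25 uM, and those passing threshold went on to singleton concentration series topping at 50 uM. Recombinant enzyme, specific substrate, product separated by mobility shift, fluorescence read at 1.33 h; activity loss relative to DMSO.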

Sequence of human Protein Tyrosine Phosphatase Non-receptor Type 1 (PTPN1), PTPN1 (gene 5770) (P18031 whole entry, looked up): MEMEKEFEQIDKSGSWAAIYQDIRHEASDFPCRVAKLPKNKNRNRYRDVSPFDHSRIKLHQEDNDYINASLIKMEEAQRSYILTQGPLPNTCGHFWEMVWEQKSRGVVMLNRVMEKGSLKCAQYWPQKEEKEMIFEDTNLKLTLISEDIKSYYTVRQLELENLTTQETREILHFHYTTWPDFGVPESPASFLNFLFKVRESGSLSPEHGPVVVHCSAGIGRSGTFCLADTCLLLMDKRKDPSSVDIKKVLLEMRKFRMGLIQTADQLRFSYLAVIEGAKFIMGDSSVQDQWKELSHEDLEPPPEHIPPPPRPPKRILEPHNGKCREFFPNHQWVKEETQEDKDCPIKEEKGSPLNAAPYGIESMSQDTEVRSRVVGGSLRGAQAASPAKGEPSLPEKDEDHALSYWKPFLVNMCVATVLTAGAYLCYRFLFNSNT

| SMILES | AC50 | outcome |
| --- | --- | --- |
| CCCCCCCCCCCCc1cccc(S(=O)(=O)O)c1 | 14.8 µM (active) | – |
| N#Cc1cccnc1 | – | inactive |
| CC(C)O.CC(C)O.OCCN(CCO)CCO.OCCN(CCO)CCO.[Ti] | 0.00438 µM (active) | – |
